In all, about 110,000 compounds were measured (“z-score”: median about -0.1, highest 2% from about 2 on). What follows is part of a selection rich in the highest values, with near analogues and random picks from the rest. Calls of active or inactive are those of the source.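 Rule for the calls: active = z-score in the third read window above 3 or below -3; inactive = the rest.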

The experiment deals with Metabotropic glutamate receptor 8 (Rattus norvegicus) (UniProt P70579). Kind of experiment: mGluR8 Gi/Go-coupled signaling modulation – cell-based, rat, thallium flux, HTS, primary screen (AID 488969). As to conditions: HEK293 rat mGluR8, GIRK (G protein-gated inwardly rectifying potassium channel) thallium flux, FluoZin2; at 10 µM; stronger effect = higher value; submaximal glutamate (EC20) added with thallium.
Chain of Metabotropic glutamate receptor 8 (Rattus norvegicus) (P70579 whole entry, looked up): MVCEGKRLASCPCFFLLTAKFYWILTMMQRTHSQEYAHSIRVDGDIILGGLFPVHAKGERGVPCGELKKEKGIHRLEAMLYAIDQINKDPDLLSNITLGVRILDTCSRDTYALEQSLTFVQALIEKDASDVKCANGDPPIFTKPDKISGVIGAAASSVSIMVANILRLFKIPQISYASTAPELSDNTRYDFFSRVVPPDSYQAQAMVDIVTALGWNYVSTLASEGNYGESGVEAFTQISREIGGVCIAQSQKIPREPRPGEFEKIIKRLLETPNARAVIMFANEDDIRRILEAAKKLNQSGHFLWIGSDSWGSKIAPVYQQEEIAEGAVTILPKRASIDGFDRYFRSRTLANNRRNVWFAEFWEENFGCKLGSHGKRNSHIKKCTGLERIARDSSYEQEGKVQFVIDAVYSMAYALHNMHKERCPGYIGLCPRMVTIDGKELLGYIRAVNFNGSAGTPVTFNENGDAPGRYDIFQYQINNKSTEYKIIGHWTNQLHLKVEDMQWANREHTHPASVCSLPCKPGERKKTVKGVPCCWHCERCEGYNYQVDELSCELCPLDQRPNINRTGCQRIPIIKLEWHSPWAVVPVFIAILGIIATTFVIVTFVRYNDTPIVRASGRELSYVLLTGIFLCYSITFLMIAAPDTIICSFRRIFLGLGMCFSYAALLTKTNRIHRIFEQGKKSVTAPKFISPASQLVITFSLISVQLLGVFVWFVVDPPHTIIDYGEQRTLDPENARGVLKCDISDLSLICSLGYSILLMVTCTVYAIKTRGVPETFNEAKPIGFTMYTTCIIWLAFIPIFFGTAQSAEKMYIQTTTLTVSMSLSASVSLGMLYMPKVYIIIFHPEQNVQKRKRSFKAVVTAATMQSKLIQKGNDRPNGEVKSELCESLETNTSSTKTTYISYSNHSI
Regarding `Cc1ccc2c(c1)N(C(=O)c1ccco1)C(C)(C)c1ssc(=S)c1-2`, the z-score is -0.788. Under `O=S(=O)(Nc1cccc2nsnc12)c1ccccc1` stands 0.265; under `CCOC(=O)Cc1csc(NC(=O)Nc2ccccc2)n1`, 3.05 (active). Under `Cc1ccc(-n2nnnc2SCC(=O)c2ccc3c(c2)NC(=O)CO3)c(C)c1` stands -0.0959; under `Cc1cccc2cc(CN(Cc3cccs3)C(=S)NCC3CCCO3)c(=O)[nH]c12` (stereo unspecified), -0.229; under `FC(F)(F)c1cccc(NC(=S)NCc2ccccc2)c1`, 5.63 (active). Under `CCOC(=O)N1CCN(Cc2nc(N)nc(Nc3ccc(OCC)cc3)n2)CC1` stands -0.27; under `CCNC(=O)COc1ccc(Br)cc1Cl`, 0.307; under `CCn1c(=NC(=O)CSC(C)=O)sc2cc(OC)ccc21`, 0.477. `CCOc1ccc2[nH]c(=O)c(C(c3nnnn3C3CCCCC3)N3CCN(CC)CC3)cc2c1` (stereo unspecified) came in with a z-score of 0.408. Under `Cc1[nH]n(-c2ccccc2)c(=O)c1N=Nc1cccc(S(=O)(=O)N2CCOCC2)c1` stands 0.327.

As for `CC(Oc1ccc(Cl)cc1Cl)C(=O)NC(=S)N1CCc2ccccc21` (stereo unspecified), the z-score is 12.9 (active).

As for `Cc1nn(C)c(C)c1/C=C(\C#N)C(N)=O`, the z-score is -0.273.

`CN(CP(=O)(O)CN(C)S(C)(=O)=O)S(C)(=O)=O`: the z-score is 0.00353.

With `O=C(NC(=S)Nn1cnc2c(cnn2-c2ccccc2)c1=O)c1ccc(Cl)cc1`, the z-score worked out at 0.0584. The value for `Nc1nnc(-c2ccccc2)s1` was -0.337; that for `COc1ccc(NC(=S)NNC(=O)COc2ccc(Cl)cc2Cl)cc1` was 2.95; that for `Cn1c(SCC(=O)Nc2ccccc2)nnc1-c1ccc(NC(=O)CCc2ccccc2)cc1` was -0.164.

In turn, `COc1ccccc1N1CCN(S(=O)(=O)c2ccccc2F)CC1` returned a z-score of -0.52.

`Cc1c(NC(=O)Cn2cnc3c(=O)n(C)c(=O)n(C)c32)cccc1-c1nc2ccccc2o1`: the z-score was 0.183.

In the case of `Cc1ccc2nsnc2c1NC(=S)NC(=O)c1ccco1`, the z-score was 6.75 (active). The value for `COc1ccc(N2CCN(CCCNC(=O)Nc3ccccc3)CC2)cc1` was 0.121; that for `CCOC(=O)/C(=C/c1ccc(OC)cc1)NC(=O)c1ccco1` was -0.186. Under `O=C(CC12CC3CC(CC(C3)C1)C2)NCC(=O)N1CCCC1` stands 0.463.

`Cc1ccc(-c2cc(-c3ccccc3[N+](=O)[O-])[nH]n2)c(O)c1` had a z-score of -0.292. The value for `O=S(=O)(NCCCc1ccccc1)c1ccc(Cl)cc1` was -0.252; that for `CCOC(=O)c1c(NC(=O)C2CCCN(S(=O)(=O)c3ccccc3)C2)sc2c1CCCC2` (stereo unspecified) was 0.269; that for `N=c1ncn(CC(O)CO)c2nc(N3CCOCC3)[nH]c12` (stereo unspecified) was -0.0516. In the case of `CC(C(=O)NCCN1C(=O)S/C(=C\c2cccs2)C1=O)N1C(=O)c2ccccc2C1=O` (stereo unspecified), the z-score was -0.139. Under `O=C(Nc1ccc2c(c1)OCCO2)NC12CC3CC(CC(C3)C1)C2` stands 2.32; under `COc1ccc(-c2nc(NC(=O)c3ccc(OCC(=O)N4CCOCC4)c(OC)c3)sc2C)cc1`, -0.218; under `COC(=O)c1cc2ccc(OC)c(OC)c2c(=O)s1`, 0.0942. The molecule `Cc1nnc(SCc2nc(N)nc(Nc3ccccc3)n2)s1` came in with a z-score of -0.209.

As for `O=C(NC1CC1)c1ccc(CSCc2cccc(F)c2)o1`, the z-score was 4.11 (active). Under `COc1c(Cl)cc(Cl)cc1CNCCNCC(C)O` (stereo unspecified) stands 3.74 (active); under `O=C(N/C=C\c1ccccc1)NCc1ccc(Cl)cc1`, 0.197. Consider `Cc1ccccc1C(=O)NNC(=S)NC(=O)COc1ccccc1`, for which the z-score was 4.25 (active). For `CC(C)(C)CC(C)(C)NCC(O)COc1c(F)cc(Br)cc1F` (stereo unspecified), the z-score is 3.25 (active). The value for `O=C(Nc1ccc2c(c1)OCO2)N1CCN(C/C=C/c2ccccc2)CC1` was -0.663. Take `CCN=c1scc(C)n1/N=C/c1ccc(O)c(O)c1O`: the z-score was found to be -0.528. As for `C/C(=N\NC(=O)c1ccc(Cl)cc1)c1ccc(Br)s1`, the z-score was 8.88 (active). The value for `CCOc1ccc(NC(=O)CSc2nccn2C)cc1` was -0.0963. The value for `COc1ccccc1NC(=S)NCCc1ccccc1` was -0.188. The value for `NC(=O)c1ccc(C(F)(F)F)n(Cc2ccc(Cl)cc2)c1=O` was -0.45; that for `COC(=O)c1sccc1NC(=O)CSc1ccccc1NS(=O)(=O)c1ccc(Br)cc1` was 2.31.

For `COc1ccc(-c2nnc(-c3cccs3)o2)cc1OC`, the z-score was -0.0864. Under `CC(C)COn1c(=S)[nH]c2ccccc2c1=O` stands 3.03 (active). Molecule `O=C(Nc1ccc2nc3ccccc3nc2c1)c1ccccc1` gave a z-score of -0.114. Under `Cc1cc(N2C(=O)CC(Cc3ccccc3)C2=O)no1` (stereo unspecified) stands -0.0586. The value for `O=C(Nc1cc(C(F)(F)F)ccc1N1CCOCC1)c1cccs1` was 1.15; that for `CC(=O)N(Cc1ccc(F)cc1)C1=C(NCc2ccccc2)C(=O)c2ccccc2C1=O` was 2.03.

In the case of `O=c1cc(NS(=O)(=O)c2ccccc2)nc(SCc2ccc(Cl)cc2)[nH]1`, the z-score was 0.485. The value for `O=C(CN1C(=O)C2CC=CCC2C1=O)Nc1nnc(SCc2ccc(Cl)cc2)s1` (stereo unspecified) was -0.31. The value for `CCOC(=O)c1ccccc1NC(=O)c1cccc(F)c1` was 0.0409; that for `CCC(=O)NC(=S)Nc1cccc(NC(=O)c2ccc(Cl)cc2Cl)c1` was 0.179; that for `COc1ccc2nc(N=Nc3ccc(N(C)C)cc3)sc2c1` was 0.141.

Molecule `O=C(O)c1ccc(NS(=O)(=O)c2cc(Cl)ccc2Cl)cc1` came in with a z-score of -0.151. Under `C/C(N)=C(/C#N)C(=O)CSc1nnc(COc2ccccc2Cl)o1` stands 0.832. Under `COc1ccc(-c2cc(C#N)nc(N3CCNCC3)n2)cc1` stands 2.07; under `CCOC(=O)C1=C(C)NC(=O)NC1c1ccc(Br)o1` (stereo unspecified), 2.92. Under `COC(=O)c1cc(NS(=O)(=O)c2ccc(NCc3cccnc3)c(N)c2)cc(C(=O)OC)c1` stands -0.104.

For `Cc1ccc(CC2CC(=O)N(c3nc4ccccc4n3C)C2=O)cc1` (stereo unspecified), the z-score was -0.156. With `CCOC(=O)c1c(NC(=O)c2ccccc2C)sc2c1CC(C)(C)OC2`, the z-score was -0.332.

For `O=C1OC(Cc2ccncc2)C(O)=C1C1=NCCCN1` (stereo unspecified), the z-score is -0.135. The value for `COc1ccc2occ(C(=O)c3ccc(N=C(C)N(C)C)cc3)c2c1` was 3.46 (active); that for `CC1CCN(C(=S)NCCc2ccccc2)CC1` was -0.0312; that for `Cc1ccc(CNc2oc(-c3ccco3)nc2C#N)cc1` was -0.32. In the case of `Brc1ccc(-c2cn3c(n2)CCc2ccc4cccnc4c2-3)cc1`, the z-score is 0.098. Take `CCC(C)[C@H](NC(=O)Nc1ccc2c(c1)OCCO2)C(=O)O` (stereo partly specified): the z-score was -0.196. Under `Nc1nc2n(n1)C(c1ccco1)CC(c1ccc(F)cc1)N2` (stereo unspecified) stands 0.268. The value for `Cc1cc(C)c2cccc(NC(=S)NC(=O)c3ccccc3)c2n1` was 0.2; that for `CC1CCCCN1CCNc1nc(=S)[nH]c2ccccc12` (stereo unspecified) was -0.105; that for `COc1ccc(NC2=Nc3cccc4cccc2c34)cc1` was -0.54.

As for `CCC(=O)Nc1cccc(NC(=S)NC(=O)c2cccc(C)c2)c1`, the z-score is 0.23. Under `CCn1c(=S)[nH]c2cc(C(=O)OC)ccc2c1=O` stands 7.77 (active); under `Cc1cc(C)c2oc(C(=O)Nc3nnc(C(C)C)s3)cc(=O)c2c1`, -0.0364. Under `CC(C)(C)OC(=O)COc1cc(O)c2c(=O)cc(-c3ccccc3)oc2c1` stands 4.76 (active); under `N=c1n(CCO)c2ccccc2n1CCOc1ccccc1`, -0.208; under `CCOC(=O)C1=C(C)NC(=O)CC1c1ccccc1` (stereo unspecified), 0.409.

Consider `CCCn1c(SCC(=O)NC2CCCCC2C)n[nH]c1=O` (stereo unspecified), for which the z-score amounted to 0.79. The value for `Cc1cccc(NC(=O)c2cc(Cl)sc2Cl)c1C` was 0.0762. The value for `Cc1cccc(C)c1OCCCN1CCCC1` was 0.0506; that for `CCC(=O)c1ccc(N2CCCCCC2)c(F)c1` was -0.499; that for `COc1ccc(-c2nc(-c3cccc(C)c3)[nH]c(=O)c2C#N)cc1` was -0.296.

Take `CCCC(=O)Nc1cc(=O)n(C)c(=O)n1C`: the z-score was -0.309. The value for `Cc1ccccc1C(=O)Nc1ccccc1C(=O)NCc1ccccc1` was -0.529; that for `O=C(N/N=C/c1ccc[nH]1)c1ccccc1[N+](=O)[O-]` was -0.104; that for `O=C1CC(c2cccc(F)c2)SC(N(c2ccccc2)c2ccccc2)=N1` (stereo unspecified) was -0.127.

Molecule `CCOC(=O)C(Cc1ccccc1)NC(C)=O` (stereo unspecified) registered a z-score of -0.16. Under `CCCC(=O)C1=C(O)C(C(=O)OC)C(C)(C)CC1=NC(C)(C)C` (stereo unspecified) stands -0.418.

`COc1ccc2nc(NC(=O)c3cccc(-c4cc5ccccc5oc4=O)c3)sc2c1` registered a z-score of 0.372. The value for `COc1ccc(/C=C(\C#N)C(=O)Nc2cccnc2)cc1` was -0.0907; that for `CCCCc1ccc(Nc2ncnc3nc[nH]c23)cc1` was 2.82; that for `O=C(NCc1cn(-c2ccccc2)nc1-c1ccccc1)c1cccc([N+](=O)[O-])c1` was -0.314. `COc1c(Cl)cc(Cl)cc1C(=O)Nc1ccc(NC(=O)c2cccs2)cc1` registered a z-score of 0.021. The value for `CCCNC(=S)N1CCC(c2nc3cc(C)c(C)cc3[nH]2)CC1` was -0.228.

For `N=C(CC1CC(=O)NC(=O)C1)C1=C(O)CCCC1=O`, the z-score turned out to be 2.31.

In the case of `COc1ccc(Cl)cc1NC(=O)CN(C)C1CCCCC1`, the z-score was found to be 0.225. The value for `CC(C)(C)Nc1nc(Cl)nc(NC(C)(C)C)n1` was -0.0263; that for `COc1ccc(NC2CS(=O)(=O)CC2NCc2ccccc2)cc1` (stereo unspecified) was 0.261; that for `COc1ccc(OCC(=O)Nc2ccccc2O)cc1` was -0.431.

`CCOC(=O)c1c(C)oc2ccc(O)c(CN(C)C)c12` came in with a z-score of 0.911. In turn, `COc1ccc2c(=O)c3c(=O)n(Cc4ccco4)c(-c4ccco4)nc3oc2c1` registered a z-score of -0.397.

`O=C(NC(Nc1nc2ccccc2s1)(C(F)(F)F)C(F)(F)F)c1ccccc1` yielded a z-score of -0.124. The value for `COc1ccc(S(=O)(=O)NC(C)C(=O)O)cc1` (stereo unspecified) was -0.408; that for `CC1CCc2nn(CC(=O)NC3CCCC3)cc2C1` (stereo unspecified) was -0.653.

Molecule `C=CCNC(=S)Nc1ccc(F)cc1F` displayed a z-score of -0.172. The value for `CC1CCCCN1c1nnc(NC(=O)c2cc(-c3ccc(Br)cc3)on2)s1` (stereo unspecified) was -0.71; that for `CS(=O)(=O)N(CC(=O)N1CCN(c2ccccc2)CC1)c1cc(C(F)(F)F)ccc1Cl` was -0.525; that for `COC(=O)C(CC(C)C)NC(=O)c1ccc([N+](=O)[O-])c(C)c1` (stereo unspecified) was 2.9. For `Fc1ccccc1NC(=S)N/N=C/c1ccccc1Br`, the z-score was 13.4 (active).

Molecule `COC(=O)c1ccccc1NC(=S)NC(=O)c1ccccc1C` displayed a z-score of 1.1. Under `CC(=O)c1cnc(N(C)C)s1` stands 0.141. Under `Cc1ccc(-n2[nH]c(C)c(/C=N/c3ccccn3)c2=O)cc1` stands 6.24 (active); under `Cn1nc(C(F)(F)F)c2cc(NC(=O)OCC(C)(C)C)sc21`, -1.03. Under `Fc1ccc(NC(=S)N/N=C/c2cccc(Br)c2)c(F)c1` stands 3.61 (active).
